# Data: PubChem BioAssay (Tox21)
# Where “and” joins values, the source holds several entries; their conditions need not be identical. Equal entries are not always repeated. Inconclusive results are not listed. Where a call stands in place of a potency, no number is given. Values without a mark were called inactive. Calls of active or inactive are those of the source. Calls follow the shape of the dose curve; as a rule, active = well fitted inhibition curve with a large enough effect in the repeat runs; inconclusive = weak or mixed curves; inactive = no such curve, though single readings can be large or run the other way.
# Target: Cytochrome P450 2C9 (Homo sapiens) (UniProt P11712)
# Sequence (P11712 whole entry, looked up): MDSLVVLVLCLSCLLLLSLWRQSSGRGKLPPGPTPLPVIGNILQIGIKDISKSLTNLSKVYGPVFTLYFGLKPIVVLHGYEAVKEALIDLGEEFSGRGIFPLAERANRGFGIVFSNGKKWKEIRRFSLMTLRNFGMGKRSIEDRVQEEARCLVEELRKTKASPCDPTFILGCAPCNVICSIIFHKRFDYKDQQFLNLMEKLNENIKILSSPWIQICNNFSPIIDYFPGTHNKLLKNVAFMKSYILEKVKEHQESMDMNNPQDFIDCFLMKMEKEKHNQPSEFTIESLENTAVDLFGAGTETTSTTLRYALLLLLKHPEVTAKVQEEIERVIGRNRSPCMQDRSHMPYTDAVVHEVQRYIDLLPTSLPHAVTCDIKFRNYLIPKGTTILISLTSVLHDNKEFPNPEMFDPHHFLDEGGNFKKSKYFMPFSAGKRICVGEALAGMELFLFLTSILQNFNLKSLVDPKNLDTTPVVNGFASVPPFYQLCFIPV
# Experiment: Cytochrome P450 Family 2 Subfamily C Member 9 (CYP2C9) small molecule antagonists: luciferase reporter qHTS assay (AID 1671198); also: nearly all actives have a fitted effect of over 50% in size
# Settings: P450-Glo CYP2C9 enzyme assay, luciferin luminescence; series mostly up to 115 µM; activity change, negative = inhibition: at the top concentration
# Description: U.S. Tox21 Program National Center for Advancing Translational Sciences [NCATS] U.S. Environmental Protection Agency [EPA] National Institutes of Environmental Health Sciences [NIEHS] National Toxicology Program [NTP] U.S. Food and Drug Administration [FDA] Tox21 Assay Overview: Cytochrome P450 (CYP) enzymes are membrane-bound hemeproteins that play a key role in metabolism of drugs and xenobiotics. Evaluation of the effect of chemicals on CYP isozymes is useful to minimize the adverse drug reactions and toxicities in drug development process. Tox21 chemicals were tested for their effect on CYP enzyme activities by using P450-Glo (TM) screening systems (Promega Corporation, Madison, WI). These systems provide a luminescent method containing proluciferin substrates and are converted to luciferin products by CYP isozymes. The luciferin products formed are detected with a luciferin detection reagent, and the amount of light produced is proportional to CYP activity. P450-Glo (TM) CYP2C9 screening system (Catalog. No. V9790) was used to detect the compounds that interfere in CYP2C9 activity.
# Tox21 Assay Protocol Summary: Two ul of enzyme-substrate mix was dispensed into medium binding white/solid 1536-well plates (Greiner Bio-One North America Inc., Monroe, NC) using a BioRaptr Flying Reagent Dispenser (FRD, Beckman Coulter, Brea, CA). […] The assay plates were incubated at room temperature for 10 min. Then 2 ul of NADPH regeneration solution was added to each well of the assay plates using an FRD and incubated at 37C for 1 h. The reaction was stopped by adding 4 ul of detection reagent using an FRD and after 20 min incubation at room temperature the luminescence signal was measured using a ViewLux plate reader (Perkin Elmer, Shelton, CT). Data were expressed as relative luminescence units.
# Potency is read from the fitted curve at half-maximal effect.
SMILES,Potency,"activity change, negative = inhibition"
O=c1[nH]c(=O)n([C@H]2CCCO2)cc1F,inactive,–
CC(C)(N)CO,inactive,–
C#CCN(C)Cc1ccccc1,inactive,–
O=C(O)[C@H](O)[C@@H](O)[C@H](O)[C@H](O)CO,–,3.47% [at 4.07 µM]
CC(=O)Nc1ccccc1,inactive,–
CN(C)CCCN,inactive,–
O=C(O)CCCC[C@@H]1SC[C@@H]2NC(=O)N[C@@H]21,inactive,–
CCCCCOC(C)=O,10 µM (active),–
Oc1cccc2ccccc12,36.5 µM (active) and 35.6 µM (active),–
FC(F)(F)c1ccc(Cl)c(Cl)c1,inactive,–
c1ccc(OCCOc2ccccc2)cc1,28.2 µM (active) and 22.4 µM (active),–
Cc1ccc2oc(=O)ccc2c1,inactive,–
CCCCN(CCCC)CCCC,89.4 µM (active),–
CC1CCC(C(C)C)C(O)C1 (stereo not given),inactive,–
O=C(O)c1ccc(C(=O)O)cc1,–,-7.7%
Cc1ccc(S(N)(=O)=O)cc1,–,1.7%
ON=C1CCCCC1,–,-9.46%
O=c1[nH]c(=O)n([C@H]2C[C@H](O)[C@@H](CO)O2)cc1Br,inactive,–
CC(O)COCC(C)O (stereo not given),inactive,–
CSCCC=O,35.6 µM (active),–

SMILES,Potency,"activity change, negative = inhibition"
Cc1cccnc1,inactive,–
CCCCCC(N)=O,inactive,–
CCCCC(CC)CO (stereo not given),inactive,–
O=S1(=O)CC=CC1,inactive,–
CCCCCC/C(C=O)=C\c1ccccc1,35.6 µM (active),–
O=C(O)c1cc(=O)c2c(OCC(O)COc3cccc4oc(C(=O)O)cc(=O)c34)cccc2o1,inactive,–
OCC(CO)(CBr)CBr,inactive,–
CCCCCCCCCCCCCCCO,40.3 µM (active),–
CC(c1cc2ccccc2s1)N(O)C(N)=O (stereo not given),71 µM (active),–
CC1=C(C)S(=O)(=O)CCS1(=O)=O,–,-14.1%
OCCOCCOCCO,inactive,–
O=C(O)c1cc(C(=O)O)cc(S(=O)(=O)O)c1,inactive,–
CCCCCCCCC/C=C/CC1CC(=O)OC1=O (stereo not given),80 µM (active) and 39.9 µM (active),–
O=C(O)c1ccc2c(c1)C(=O)OC2=O,inactive,–
CC1CCC2CC1C2(C)C (stereo not given),inactive,–
O=c1[nH]nnc2ccccc12,inactive,–
CC(C)(C)[C@@H](O)[C@@H](Cc1ccc(Cl)cc1)n1cncn1,11.2 µM (active) and 22.4 µM (active),–
CCOC(=O)NNc1nncc2ccccc12,inactive,–
O=C(CC(C(=O)OC1CCCCC1)S(=O)(=O)O)OC1CCCCC1 (stereo not given),40.1 µM (active) and 35.1 µM (active),–
CCCCCCOCCO,inactive,–
